Laboratory results: PubChem BioAssay AID1020 (Sanford-Burnham Center for Chemical Genomics, 2008)
Hit rate of the full screen: of about 200,000 compounds, about 240 (0.12%) were called active. Shown is part of a subset that was picked to be rich in actives. Unmarked numbers belong to inactive results. Rule as the data show it: active = inhibition above about 50%; inactive = the rest.

tested on: glucose-6-phosphate dehydrogenase [Leuconostoc mesenteroides]; experiment: L. mesenteroides G6PDH inhibitors, counter-screen for G6PDH-coupled screening assays, biochemical, Leuconostoc mesenteroides enzyme (AID 1020); details: Purified L. mesenteroides G6PDH, diaphorase/resazurin coupled fluorescence, 45 min; at 5 µM; hits give high values

Row | SMILES | inhibition
1 | CCOC(=O)Cc1cc(=O)[nH]c(=O)[nH]1 | 4.9%
2 | CCOc1ccc(C(=O)Nc2cccc(-c3ccc4nncn4n3)c2)cc1 | 2.6%
3 | O=C(COC(=O)C1CC2C=CC1C2)Nc1ccccc1 (stereo not given) | 5.8%
4 | CC(=O)Oc1c(C(=O)c2nnc(C)o2)c(=O)n(Cc2ccccc2)c2ccccc12 | 2.5%
5 | CCO[C@H]1OC(C(=O)N2CCOCC2)=C[C@@H](c2ccc3c(c2)OCO3)[C@@H]1CCCO | 9.9%
6 | CC(C)(C)NC(=O)CN(C(=O)c1csnn1)c1ccccc1-c1ccccc1 | 9.8%
7 | CCN1CCN(C(=O)c2ccc(CN(c3ccc(C)c(C)c3)S(C)(=O)=O)cc2)CC1 | 4.1%
8 | O=C(c1ccccc1-c1ccccc1)N1CCOCC1 | 1.2%
9 | Cc1onc(-c2ccccc2)c1C(=O)N1CCOCC1 | 17.6%
10 | Cc1ccc(S(=O)(=O)N(CC(=O)Nc2cccc([N+](=O)[O-])c2)Cc2ccc(Cl)cc2)cc1 | -21.7%
11 | COc1ccc(/C=N/S(=O)(=O)c2ccccc2)cc1OC | 8.4%
12 | CCOC(=O)c1c(C)[nH]c(C2=NNC(=NC(C)COC)SC2)c1C (stereo not given) | -0.8%
13 | O=[N+]([O-])c1cc(S(=O)(=O)CCCN2CCOCC2)ccc1F | 10.3%
14 | Cc1ccc(-c2nc(C)sc2CC(=O)OCC(=O)Nc2c(F)cccc2F)cc1 | -6.1%
15 | O=C(COC(=O)CSc1nnc(-c2ccc(Cl)cc2)o1)Nc1cc(Cl)cc(Cl)c1 | -35.2%
16 | Cc1oc2c(c1C(=O)N1CCOCC1)C(=O)c1ccccc1C2=O | 57.7% (active)
17 | Cc1cccc(-n2c(SCC(N)=O)nc3c(c2=O)C2(CCCCC2)Cc2ccccc2-3)c1 | 7.9%
18 | COc1ccc(C(C(=O)NC2CCCCC2)N(C(=O)Cc2c[nH]c3ccccc23)c2ccccc2)cc1OC (stereo not given) | 14.4%
19 | Cc1cccc(NC(=S)NCCN(C2CCCCC2)C2CCCC2)c1 | 3.8%
20 | Cc1nc2scc(-c3cccs3)c2c(=O)n1N | 0%
21 | CCOc1ccccc1N1CCN(C(=O)COc2ccc3c(C)cc(=O)oc3c2)CC1 | 1.2%
22 | Cc1nn2cc(-c3ccc(Cl)cc3)cnc2c1Br | -0.7%
23 | CSc1c(SCc2ccccc2)cnn(Cc2ccccc2)c1=O | 5.1%
24 | COc1ccc(/C=C2/C(=O)OCc3cc(OC)c(OC)cc32)c(OC)c1 | -2.8%

Row | SMILES | inhibition
25 | O=C(CSc1nnc(SCc2ccc(Cl)cc2)s1)N/N=C/c1ccccc1Cl | -21.5%
26 | O=C(N/N=C/c1ccccn1)C12CC3CC(CC(C3)C1)C2 | 1.5%
27 | OCCC1CN(Cc2cccn2-c2nccs2)CCN1CCc1ccccc1 (stereo not given) | 12.9%
28 | Oc1c(C(c2ccccn2)N2CCOCC2)ccc2cccnc12 (stereo not given) | 50.6% (active)
29 | Cc1cc(C)c(NC(=O)C[N+](C)(C)CC(O)COc2cccc3ccccc23)c(C)c1 (stereo not given) | -0.6%
30 | CC(C)(C)N(CC#CCC(O)(c1ccccc1)C1CCCC1)CCO (stereo not given) | 13.4%
31 | Cc1ccc(C)c(-n2ccnc2SCC(N)=O)c1 | 13.8%
32 | O=C(COc1cc(Cl)c(Cl)cc1Cl)NCCc1ccccn1 | 12.4%
33 | O=c1c2c(ncn1Cc1ccccc1)nc1n2CCC1 | 10.7%
34 | Cc1cc(/C=N/NC(=O)c2cccnc2)c(C)n1CC(C)C | 2.9%
35 | CCC(C)(C)NC(=O)C1c2ccccc2Oc2ccccc21 | 3.6%
36 | CCOc1ccccc1NC(=O)C1CCCN(C(=O)Nc2ccccc2)C1 (stereo not given) | 4.5%
37 | CCCc1cc(=O)[nH]c(SCC(=O)N2CCN(S(=O)(=O)c3ccc(C)cc3C)CC2)n1 | 2.8%
38 | Cc1ccc(C2=NN(C(=O)CSc3nc(N)cc(N)n3)C(c3ccco3)C2)cc1 (stereo not given) | -0.7%
39 | OC(COCc1ccco1)CN1CCN(c2ccccc2)CC1 (stereo not given) | 12.4%
40 | COC(=O)c1nc(NC(=O)c2ccc(F)cc2)n[nH]1 | -4.4%
41 | Cc1ccc(C(=O)c2ccc(N3CCN(C)CC3)c([N+](=O)[O-])c2)cc1 | 9.1%
42 | CCOC(=O)C1CN(S(=O)(=O)c2ccc(F)cc2)C1 | 4.5%
43 | O=C(NCCN1CCOCC1)c1cc(Sc2cccc(Cl)c2)nc2ccccc12 | -13.7%
44 | CCOC(=O)CNC(=O)/C=C/c1c(Cl)cccc1Cl | 1.5%
45 | C/C(Cc1ccccc1)=N\NC(=O)CNC(=O)c1cccc(Br)c1 | 8.4%
46 | O=C(Nn1cnnc1)c1ccc([N+](=O)[O-])cc1 | 6%
47 | COc1cc(C(=O)NCc2ccc(-n3cccc3)cc2)cc(OC)c1OC | 12.2%
48 | COC(=O)c1c(NC(=O)COC(=O)[C@@H](NS(=O)(=O)c2ccccc2)C(C)C)sc2c1CCC2 | -20.8%

Row | SMILES | inhibition
49 | COc1ccccc1N=Cc1c(O)c2ccccc2oc1=O | 2.9%
50 | CCN(CC)C(=O)Cn1cc(S(=O)(=O)CC(=O)NCc2ccc3c(c2)OCO3)c2ccccc21 | 2.6%
51 | CCOC(=O)C1=C(c2ccc(OC)cc2)C(=O)c2ccccc2C1=O | 31.9%
52 | CC[N+]1(CC)CC2=Cc3ccccc3CC2C1 (stereo not given) | 0.9%
53 | CCc1ccc(N2CC(O)=C(c3nc4ccccc4c(=O)[nH]3)C2=N)cc1 | 16.2%
54 | COc1ccc(C(=O)C2CCCN(C(=O)c3cc4nc(C)cc(C)n4n3)C2)cc1F (stereo not given) | 0.8%
55 | CCC(C)NCC(=O)Nc1ccc([N+](=O)[O-])cc1C(=O)Nc1ccccc1F (stereo not given) | 4.8%
56 | CCC1(CC)NC(=O)N(Cc2nc3ccccc3s2)C1=O | 10.3%
57 | CCOC(=O)N1CCN(C(c2cccnc2)c2ccc3cccnc3c2O)CC1 (stereo not given) | 23.8%
58 | O=c1[nH]c2ccccc2n2c(-c3ccccc3)nnc12 | 50% (active)
59 | CCC(C)NCCOCCOc1ccc(Br)cc1C (stereo not given) | 6.6%
60 | COc1ccc(-c2cc(C(=O)NC(Cc3c[nH]c4ccccc34)C(=O)O)c(C)o2)cc1OC (stereo not given) | 6.7%
61 | O=C(NCCN1CCOCC1)c1c(F)c(F)c(F)c(F)c1F | -12.4%
62 | CCOc1cc(NS(=O)(=O)c2ccc(OC)cc2)c(OCC)cc1NC(C)=O | 6.7%
63 | O=C(N/N=C/c1ccco1)c1ccc(C(=O)N/N=C/c2ccco2)o1 | 2.5%
64 | O=C(COC(=O)c1cnccn1)Nc1cccc2ccccc12 | 4.3%
65 | O=C(N/N=C/c1ccc(OCc2ccccc2)cc1)c1ccc(O)cc1 | 4.1%
66 | CCC(C)(C)c1ccc(OCC(=O)N(C)C)c(C(C)(C)CC)c1 | -0.6%
67 | Cc1cccc(OCCC(=O)Nc2cc(S(=O)(=O)N3CCCCC3)ccc2N2CCOCC2)c1 | 5.4%
68 | CC(C)(C)CC(=O)Nc1nnc(SCC(=O)NCc2cccs2)s1 | 10.3%
69 | CCOC(=O)C1=C(C)OC(N)=C(C#N)C1c1cncc(-c2ccc(F)cc2)c1 (stereo not given) | 14.8%
70 | CCCN(CCC)CCCNC(=O)CNC(=O)c1nn(-c2ccc(OC)cc2)c(=O)c2ccccc12 | 6%
71 | O=C(CSc1ccc(-c2ccco2)nn1)NCc1ccc2c(c1)OCO2 | 6.1%
72 | COC(=O)c1ccc(NC(=S)NN2CCOCC2)cc1 | -2.2%

Row | SMILES | inhibition
73 | CCOc1cc(C(=O)OCC(=O)Nc2cccc(C)c2)ccc1OCC(=O)N1CCOCC1 | -19.1%
74 | CCCCS(=O)c1snnc1C (stereo not given) | 7.1%
75 | COc1cc(C=O)c(Br)cc1OCC(=O)NCc1ccccc1 | 6.7%
76 | Cc1ccc(SCCC(=O)Nc2cc(C)on2)cc1 | 6.5%
77 | CC(/C=C/c1ccccc1)=N\NC(=O)C1CC1(C)c1ccccc1 (stereo not given) | 5.3%
78 | COc1ccc(N2CCN(C(=O)c3ccc4c(Cl)c5c(nc4c3)CCCC5)CC2)cc1 | 17.9%
79 | CC(=O)n1cc([C@H]2C=C(C(=O)N3CCOCC3)O[C@@H](OCc3ccc(CO)cc3)C2)c2ccccc21 | 13.3%
80 | CC(=O)N1c2ccccc2N(Cc2ccc([N+](=O)[O-])cc2)C(=O)C1(C)C | 4.5%
81 | O=c1c([N+](=O)[O-])cccn1Cc1ccc(F)cc1Cl | 8%
82 | CCOC(=O)c1c(C)[nH]c(=S)c(C#N)c1-c1ccccc1 | -20.7%
83 | O=C(/C=C/c1ccc(Cl)cc1)Nc1ccc(Br)cn1 | 7.2%
84 | O=C1NC(c2ccccc2)CCC1(Cl)Cl (stereo not given) | -1%
85 | Nc1ncnc(Nc2cccc(Cl)c2Cl)n1 | 15%
86 | O=C(NC1CCCC1)C(c1ccc(N2CCOCC2)cc1)N(C(=O)c1ccco1)c1ccccc1F (stereo not given) | 14.1%
87 | CCc1n[nH]c(=S)n1/N=C/c1c[nH]c2ccc(Br)cc12 | -2.8%
88 | CCC(=O)Nc1sc(C(=O)Nc2ccccc2)c(C)c1C(=O)OC | 7.8%
89 | CN1CCN(CC#CCC2(O)c3ccccc3-c3ccccc32)CC1 | 4.1%
90 | C=CCN(CC=C)S(=O)(=O)c1ccc(C(=O)Nc2nc3c(s2)CCc2ccccc2-3)cc1 | 8.4%
91 | S=c1[nH]ccn1-c1ccc(Cl)cc1 | 1.9%
92 | CCOC(=O)/C(N=Nc1cc(C(=O)O)cc(C(=O)O)c1)=C(\O)CCl | -9.1%
93 | CC1CCCCN1C(=S)NCc1ccccc1 (stereo not given) | -13%
94 | COc1cccc(NC(=O)c2ccc3c(SCC(=O)O)c4c(nc3c2)CCCC4)c1 | 6%
95 | CC(C)N(Cc1ccccc1)C(=S)Nc1ccc(OC(F)F)cc1 | 0.3%
